Source: PubChem BioAssay (National Center for Advancing Translational Sciences (NCATS))
D2 ag-1 – agonists of human D2 dopamine receptor; HEK293 T-REx D2 cells, calcium flux agonist mode; hit rate 0.53% among 340,000; AID 485358; activation, % at 2 µM; P14416;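 active means activation over 3 SD above normal in the single-dose calcium agonist read, cut at about 30% in these data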
Target sequence (P14416 whole entry, looked up): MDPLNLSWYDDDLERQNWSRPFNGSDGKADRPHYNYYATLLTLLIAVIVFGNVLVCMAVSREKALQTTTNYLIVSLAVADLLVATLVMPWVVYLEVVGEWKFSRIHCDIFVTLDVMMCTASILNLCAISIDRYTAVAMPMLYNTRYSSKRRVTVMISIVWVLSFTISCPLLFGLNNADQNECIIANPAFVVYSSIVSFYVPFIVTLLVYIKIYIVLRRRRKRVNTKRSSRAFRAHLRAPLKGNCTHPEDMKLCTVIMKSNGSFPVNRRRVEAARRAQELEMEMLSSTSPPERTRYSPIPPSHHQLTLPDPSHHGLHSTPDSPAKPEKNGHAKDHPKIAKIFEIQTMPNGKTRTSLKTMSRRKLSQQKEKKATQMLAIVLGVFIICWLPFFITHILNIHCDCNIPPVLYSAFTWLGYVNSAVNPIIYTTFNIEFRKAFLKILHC
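Agonism is scored from calcium flux in a force-coupled, inducible HEK293 cell line expressing D2, read kinetically for 180 s after compound addition against dopamine controls.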
D2 antagonist – antagonists of human D2 dopamine receptor; P14416; HEK293 TREx D2 cells, calcium flux, dopamine EC80; inhibition, % at 10 µM; hit rate 2% among 340,000; AID 485344; in the data active means inhibition above about 30%; inactive means below that, where a call was filed
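Cells plated overnight at 30 C with tetracycline; no-wash calcium dye, 30–90 min RT; 10 s baseline; compound pinned; 180 s read; EC80 dopamine added; another 180 s read.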
D2 PAM-1 – D2 dopamine receptor (human) potentiation. P14416. HEK293 T-REx D2, calcium flux, EC20 dopamine potentiation. potentiation, % at 10 µM. hit rate 0.34% among 340,000. AID 485347;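 active means potentiation over 3 SD above the plate norm, cut at about 30% in these data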
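Tetracycline-induced Hek293 Trex D2 cells, force-coupled to calcium, loaded with no-wash calcium dye. Compound added with 180 s kinetic read for agonism, then EC20 dopamine and a further 180 s read for potentiation.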
D2 ag-2 – human D2 receptor agonism in beta-arrestin assay. P14416. activation, % (concentration not given with the values). AID 624465. DiscoveRx PathHunter D2 beta-arrestin, luminescence, 90 min; 100% = 57 uM dopamine signal. hit rate 0.084% among 360,000; in the data active means activation above about 40%; inconclusive means between about 15% and that limit
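Agonist mode: compounds alone added to overnight-plated D2 PathHunter cells for 90 min at 37 C, with 57 uM final dopamine (EC100) defining full response. Beta-arrestin recruitment detected by chemiluminescent reagent, read after 1 h at ambient temperature.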
D2 PAM-2 – human D2 receptor positive allosteric modulation. P14416. DiscoveRx D2 beta-arrestin cells, luminescence, 90 min; 100% = 57 uM dopamine signal. potentiation, % (concentration not given with the values). hit rate 0.23% among 360,000; in the data active means potentiation above about 50%; inconclusive means mostly about 30% to 49%
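PathHunter beta-arrestin assay in DiscoveRx D2 cells. Compounds were added with an EC20 of dopamine (50 nM final) for 90 min at 37 deg C. Luminescence was read 1 h after detection reagent, with 57 uM dopamine as the EC100 control.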
Large screens that a line does not name were inactive; ! = not confirmed by another sample. Only some compounds are listed: those with a hit (about 2.4% of all), similar ones and a draw of the others.

CC(C)c1ccc(NC(=O)Cn2cc(S(=O)(=O)Cc3ccccc3Cl)c3ccccc32)cc1	none (no result: D2 antagonist, D2 ag-2, D2 PAM-2)
COc1ccc(CCNC(=O)c2cnn(-c3ccc(F)cc3)c2C2CCN(C(=O)OC(C)(C)C)CC2)c(OC)c1	none (no result: D2 antagonist, D2 ag-2, D2 PAM-2)
CCn1c(C(=O)N2CCCC(C(=O)N3CCN(c4ccccc4)CC3)C2)cc2sccc21 (centres undefined)	none (no result: D2 antagonist, D2 ag-2, D2 PAM-2)
CC1(C)Cc2c(c(N3CCOCC3)nc3sc(C(N)=O)c(N)c23)CO1	none
Cc1ccc(NC(=O)CCNC(=O)c2ccco2)cc1Cl	D2 antagonist 36
Cc1nn(S(=O)(=O)c2cccc([N+](=O)[O-])c2)c(C)c1S(=O)(=O)N1CCOCC1	none
CCCCN1CCc2c1nc1ccc(Br)cc1c2N	D2 antagonist 67.9
CCOc1cc(C)c(Cl)cc1S(=O)(=O)N(C)C	D2 antagonist 49
O=S(=O)(c1ccccc1)N1CCN(C(=S)NCCc2ccccc2)CC1	D2 antagonist 38
CC(=O)NC12CC3CC(C1)CC(C(=O)OCC(=O)Nc1c(F)cccc1F)(C3)C2	D2 antagonist 37.0
CCC(Oc1ccc(C)cc1)C(=O)Nc1ccc(S(=O)(=O)Nc2nccs2)cc1 (centres undefined)	D2 PAM-1 42
Cc1ccc(S(=O)(=O)N(CC(=O)N2CCOCC2)CC(=O)N2CCOCC2)cc1	D2 PAM-1 31.1
COc1ccc(CCNC(=O)c2ccc3c(c2)CCN3S(=O)(=O)c2ccc(C)cc2)cc1	none (no result: D2 ag-1, D2 antagonist, D2 ag-2, D2 PAM-2)
Cc1nn2c(=O)cc(CSc3nc4ccccc4[nH]3)nc2s1	D2 antagonist 39
COc1ccccc1N1CCN(C(=O)CSc2nnnn2C2CC2)CC1	none
Cc1ccc(C(=O)N(C)Cc2ccc(N3CCOCC3)cc2)cc1S(=O)(=O)NCc1ccccc1	none
COC(=O)c1sccc1NC(=S)N1CCCCC1	none
COc1cccc2sc(N(CCN(C)C)C(=O)/C=C/c3cccs3)nc12	none
COc1ccc(C(=O)NCCC2=CCCCC2)cc1OC	D2 antagonist 34.5
CCOC(=O)c1[nH]c(C)c(CCC(=O)Nc2ccc(N(CC)CC)cc2C)c1C	none (no result: D2 antagonist, D2 ag-2, D2 PAM-2)
Cc1cc(OCC(=O)NCCN2CCOCC2)c2c(C)c(C)c(=O)oc2c1	D2 PAM-1 33
CC(C)OC(=O)c1cccnc1N1CCN(c2ccc(F)cc2)CC1	D2 antagonist 32.7
N#CCCSc1ncnc2c1oc1ccccc12	D2 antagonist 36.2
Cc1nn(C)c(C(=O)NCc2ccc(Cl)cc2)c1Cl	D2 antagonist 44
CCOc1ccc(/C=N/Nc2nc(=O)[nH]nc2C)cc1OC	D2 PAM-1 44
Cc1onc(-c2ccccc2)c1C(=O)NNC(=O)c1ccccc1O	none
Cc1ccc(CN2C(=O)CN(C3CCC(C)CC3)C(=O)C2c2ccc(F)cc2)cc1 (centres undefined)	none (no result: D2 antagonist, D2 ag-2, D2 PAM-2)
CC1(C(=O)Nc2ccc(Cl)c(Cl)c2)CCN1C(=O)Cc1ccc(-c2ccccc2)cc1 (centres undefined)	none (no result: D2 ag-1, D2 antagonist, D2 PAM-1)
Cc1ccc(NCC(=O)N/N=C/c2ccncc2)cc1	D2 antagonist 49
Oc1ccc(CN2CCCCC2)c2cccnc12	none
Cc1ccccc1NC(=O)c1ccno1	D2 antagonist 32
O=C(OCCN1C(=O)c2ccccc2C1=O)c1cc(S(=O)(=O)N2CCOCC2)ccc1Cl	none
O=C(CCn1c(=O)sc2ccccc21)NCc1ccco1	D2 antagonist 41.8
CC(C)CN(CCCNC(=O)c1cn(C)c2ccc(S(=O)(=O)N(C)C3CCCCC3)cc2c1=O)CC(C)C	none (no result: D2 antagonist, D2 ag-2, D2 PAM-2)
Cc1cccc(-c2c3c(=O)n(C)c(=O)n(C)c3cn2-c2cc(N)c(Cl)cc2Cl)c1	none (no result: D2 antagonist, D2 ag-2, D2 PAM-2)
Cc1cc(SCC(=O)N(C)c2c(N)n(Cc3ccccc3)c(=O)[nH]c2=O)nc2ccccc12	D2 antagonist 38
CCOC(=O)Cc1ccc(NC(=O)N2CC(CC)Oc3ccccc32)cc1 (centres undefined)	none (no result: D2 antagonist, D2 ag-2, D2 PAM-2)
O=C(COC(=O)C1CCN(c2ccc(C(F)(F)F)cn2)CC1)Nc1ncc(Cl)cc1Cl	D2 antagonist 35
O=C(c1ccc2nc[nH]c2c1)N1CCc2ccccc2C1	D2 antagonist 35.1
COc1ccc(CC(=O)OCC(=O)NCc2ccco2)cc1	D2 antagonist 36
O=C(NC1CC2CCC(C1)N2Cc1ccccc1)c1ccccc1Br (centres undefined)	D2 antagonist 67.5
CCCCN1C2CCCC1CC(NC(=O)c1cccc(Cl)c1)C2 (centres undefined)	D2 antagonist 31
Cc1cc(NC(=O)CN2C(=O)NC3(CCCCC3)C2=O)ccc1N1CCCC1	none
O=C(COc1ccc2c(c1)OCO2)Nc1ccc2c(c1)oc1ccccc12	D2 antagonist 37
COc1ccc(NS(=O)(=O)c2cc3[nH]c(=O)c(=O)[nH]c3cc2C)cc1OC	none (no result: D2 antagonist, D2 ag-2, D2 PAM-2)
CCOC(=O)c1cccc(Nc2cc(C)nc(C)n2)c1	none (no result: D2 antagonist, D2 ag-2, D2 PAM-2)
CCC(=O)c1ccc(OCC(=O)NCCCN2CCOCC2)cc1	none (no result: D2 ag-1, D2 antagonist, D2 PAM-1)
COc1ccc(CCC(=O)NNC(=O)Nc2cc(Cl)ccc2C)cc1	D2 antagonist 33
O=C(O)C1CCCCC1C(=O)Nc1ccccn1 (centres undefined)	D2 antagonist 41
O=C(NCCCN1CCCC1=O)Nc1ccc([N+](=O)[O-])cc1	D2 antagonist 34.8
O=C(Nc1ccccc1)c1ccccc1CCc1ccccc1	D2 antagonist 32
N/C(Cc1ccc(Cl)c(Cl)c1)=N\OC(=O)c1cccs1	D2 PAM-2 81.4
Cc1ccc(-c2cc(C(=O)O)c3cc(Br)ccc3n2)s1	D2 antagonist 31!
CC(C)(C)c1ccc(C2=NC(C)(C)N(CC(=O)Nc3ccc(F)c(F)c3)C2=O)cc1	none (no result: D2 antagonist, D2 ag-2, D2 PAM-2)
CCc1ccc(CN2CCCC(CNC(=O)c3cc(OC)cc(OC)c3)C2)cc1 (centres undefined)	none
CC(C(=O)Nc1ccc(N2CCOCC2)cc1)N1C(=O)c2ccccc2C1=O (centres undefined)	none
Cc1ccc(C(=O)N/N=C\C=C\c2ccccc2[N+](=O)[O-])cn1	D2 antagonist 46.8
Fc1ccc(CNc2cc(-c3ccccc3)nc3nncn23)cc1	none (no result: D2 antagonist, D2 ag-2, D2 PAM-2)
CCc1ccccc1NC(=O)CN1CCN(C(=O)CN2C(=O)NC3(CCCCC3C)C2=O)CC1 (centres undefined)	none
FC(F)(F)c1cccc(N2CCN(Cc3cccnc3)CC2)c1	D2 antagonist 76
COc1ccccc1-c1cc2nc(-c3ccccc3)cc(N3CCN(C(=O)c4ccco4)CC3)n2n1	none (no result: D2 ag-1, D2 antagonist, D2 PAM-1)
O=C(Nc1ccccc1)c1ccc(NCCN2C(=O)CCC2=O)c([N+](=O)[O-])c1	D2 antagonist 58.6
CC(C)CC(N)c1csc(NC(=O)c2cc(C(C)(C)C)nn2Cc2ccccc2)n1 (centres undefined)	none (no result: D2 ag-1, D2 antagonist, D2 PAM-1)
COc1cc(-c2nnc(-c3cc(OC)c(OC)c(OC)c3)o2)cc(OC)c1OC	none (no result: D2 ag-1)
O=C(CCCN1CCOC(c2ccccc2)C1)c1ccc(F)cc1 (centres undefined)	D2 antagonist 49
